“And” between values parts separate entries of the source, which are not always exact repeats. Equal entries are not always repeated. Some structures have more than one record in an assay (separate samples or runs), and their calls can disagree. The source made the active and inactive calls. Rule for the calls: active = hit-call score of the fitted dose curve at least 0.9, where 1 is the maximum; inactive = score below 0.9.
Tests used:
[1] = BSK_CASM3C_SRB: Viability Assessment in the BioMAP Diversity Plus: CASM3C Assay (AID 2283050); conditions: primary human coronary artery smooth muscle cells
[2] = read-out: Thrombomodulin, THBD (gene 7056); assay: BSK_CASM3C_Thrombomodulin: BioMAP Diversity Plus: CASM3C Assay for Thrombomodulin Biomarker Activity (AID 2283051); conditions: primary human coronary artery smooth muscle cells; actives raise or lower the signal;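 note: thrombomodulin protein level measured by ELISA 24 h after dosing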
[3] = read-out: Tissue Factor, F3 (gene 2152); assay: BSK_CASM3C_TissueFactor: BioMAP Diversity Plus: CASM3C Assay for Tissue Factor Biomarker Activity (AID 2283052); conditions: primary human coronary artery smooth muscle cells; actives raise or lower the signal;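 note: cell surface tissue factor protein level read by ELISA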
[4] = read-out: Interferon-gamma inducible Protein 10 (IP10), CXCL10 (gene 3627); assay: BSK_hDFCGF_IP10: BioMAP Diversity Plus: hDFCGF Assay for Interferon-gamma inducible Protein 10 (IP10) Biomarker Activity (AID 2283053); conditions: primary human foreskin fibroblasts; actives raise or lower the signal
Summary of the method: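 Chemical-treated human skin fibroblasts (primary) were sampled at 24 h for IP-10 by ELISA. Both increases and decreases relative to DMSO were scored.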

[5] = read-out: Urokinase-type plasminogen activator receptor (uPAR), PLAUR (gene 5329); assay: BSK_CASM3C_uPAR: BioMAP Diversity Plus: CASM3C Assay for Urokinase-type plasminogen activator receptor (uPAR) Biomarker Activity (AID 2283054); conditions: primary human coronary artery smooth muscle cells; actives raise or lower the signal;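 note: cell-surface uPAR protein level quantified by ELISA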
[6] = read-out: Vascular cell adhesion molecule 1 (VCAM1), VCAM1 (gene 7412); assay: BSK_CASM3C_VCAM1: BioMAP Diversity Plus: CASM3C Assay for Vascular cell adhesion molecule 1 (VCAM1) Biomarker Activity (AID 2283055); conditions: primary human coronary artery smooth muscle cells; actives raise or lower the signal;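 note: VCAM-1 protein level quantified by ELISA on the cells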
[7] = read-out: Collagen III, COL3A1 (gene 1281); assay: BSK_hDFCGF_CollagenIII: BioMAP Diversity Plus: hDFCGF Assay for Collagen III Biomarker Activity (AID 2283056); conditions: primary human foreskin fibroblasts; actives raise or lower the signal
Summary of the method: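 Response relative to DMSO, fitted in both directions, reflects ELISA-measured collagen III in human primary skin fibroblasts 24 h after compound addition.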

[8] = read-out: Epidermal growth factor receptor (EGFR), EGFR (gene 1956); assay: BSK_hDFCGF_EGFR: BioMAP Diversity Plus: hDFCGF Assay for Epidermal growth factor receptor (EGFR) Biomarker Activity (AID 2283057); conditions: primary human foreskin fibroblasts; actives raise or lower the signal
Summary of the method: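 Cell-based multiplexed assay in primary human foreskin fibroblasts. EGFR is read by ELISA 24 h after treatment and compared with DMSO controls.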

[9] = read-out: Interleukin-8 (IL8), CXCL8 (gene 3576); assay: BSK_hDFCGF_IL8: BioMAP Diversity Plus: hDFCGF Assay for Interleukin-8 (IL8) Biomarker Activity (AID 2283058); conditions: primary human foreskin fibroblasts; actives raise or lower the signal
Summary of the method: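 Fibroblast monolayers (human foreskin, hDFCGF) received test chemical for 24 h before ELISA detection of IL-8; either increases or decreases relative to DMSO count as activity.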

[10] = BSK_hDFCGF_Proliferation: Cell Proliferation Assessment in the BioMAP Diversity Plus: hDFCGF Assay (AID 2283059); conditions: primary human foreskin fibroblasts;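 note: curves fitted for both rise and fall of signal versus DMSO baseline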
Summary of the method: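 Total protein read at 560 nm after 0.1% SRB staining of TCA-fixed human skin fibroblasts, […]. Activity is fitted in both directions relative to DMSO as baseline.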

[11] = read-out: Macrophage colony-stimulating factor (MCSF), CSF1 (gene 1435); assay: BSK_hDFCGF_MCSF: BioMAP Diversity Plus: hDFCGF Assay for Macrophage colony-stimulating factor (MCSF) Biomarker Activity (AID 2283060); conditions: primary human foreskin fibroblasts; actives raise or lower the signal
Summary of the method: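 fibroblasts (human foreskin, primary), 24 h post-dose; M-CSF by ELISA; bidirectional fit, DMSO = baseline.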

[12] = BSK_hDFCGF_SRB: Viability Assessment in the BioMAP Diversity Plus: hDFCGF Assay (AID 2283061); conditions: primary human foreskin fibroblasts;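 note: cells exposed to compound for 24 h before the read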
Summary of the method: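 SRB-based viability read on primary human skin fibroblasts at 24 h: TCA fixation, 0.1% dye, 560 nm. Gain or loss of signal is fitted against the DMSO negative control.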

[13] = read-out: TIMP metallopeptidase inhibitor 1 (TIMP1), TIMP1 (gene 7076); assay: BSK_hDFCGF_TIMP1: BioMAP Diversity Plus: hDFCGF Assay for TIMP metallopeptidase inhibitor 1 (TIMP1) Biomarker Activity (AID 2283062); conditions: primary human foreskin fibroblasts; actives raise or lower the signal
Summary of the method: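 Bidirectional curve fitting against DMSO baseline yielded this endpoint, based on ELISA detection of TIMP-1 in primary human foreskin fibroblasts exposed to compound for 24 h.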

[14] = read-out: Monokine induced gamma interferon (MIG), CXCL9 (gene 4283); assay: BSK_hDFCGF_MIG: BioMAP Diversity Plus: hDFCGF Assay for Monokine induced gamma interferon (MIG) Biomarker Activity (AID 2283063); conditions: primary human foreskin fibroblasts; actives raise or lower the signal
Summary of the method: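 Endpoint derived by bidirectional fitting relative to DMSO; MIG quantified via ELISA in primary human foreskin fibroblasts harvested 24 h after dosing.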

[15] = read-out: Matrix Metallopeptidase 1 (MMP1), MMP1 (gene 4312); assay: BSK_hDFCGF_MMP1: BioMAP Diversity Plus: hDFCGF Assay for Matrix Metallopeptidase 1 (MMP1) Biomarker Activity (AID 2283064); conditions: primary human foreskin fibroblasts; actives raise or lower the signal
Summary of the method: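 MMP1 levels quantified by ELISA 24 h after dosing human dermal fibroblast cultures, with parallel SRB total-protein staining for overt cytotoxicity. Data fitted in both directions against DMSO baseline.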

[16] = read-out: Vascular cell adhesion molecule 1 (VCAM1), VCAM1 (gene 7412); assay: BSK_hDFCGF_VCAM1: BioMAP Diversity Plus: hDFCGF Assay for Vascular cell adhesion molecule 1 (VCAM1) Biomarker Activity (AID 2283065); conditions: primary human foreskin fibroblasts; actives raise or lower the signal;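 for AC50: VCAM-1 protein level quantified by ELISA after 24 h chemical exposure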
Summary of the method: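 Measured after 24 h chemical treatment of primary human skin fibroblasts, VCAM-1 was detected by ELISA and concentration-response analysed in both directions versus DMSO vehicle.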

[17] = read-out: Plasminogen activator inhibitor-1 (PAI1), SERPINE1 (gene 5054); assay: BSK_hDFCGF_PAI1: BioMAP Diversity Plus: hDFCGF Assay for Plasminogen activator inhibitor-1 (PAI1) Biomarker Activity (AID 2283066); conditions: primary human foreskin fibroblasts; actives raise or lower the signal
Summary of the method: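 Human skin fibroblast cultures receive chemical for 24 h before PAI-1 is measured by ELISA; signal changes are fitted bidirectionally against DMSO-treated wells.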

[18] = read-out: Intercellular Adhesion Molecule 1 (ICAM1), ICAM1 (gene 3383); assay: BSK_KF3CT_ICAM1: BioMAP Diversity Plus: KF3CT Assay for Intercellular Adhesion Molecule 1 (ICAM1) Biomarker Activity (AID 2283067); conditions: primary human keratinocytes with fibroblasts; actives raise or lower the signal
Summary of the method: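 Bidirectional curve fitting against a DMSO baseline was applied to ICAM-1 ELISA signal from primary human skin co-cultures harvested 24 h after treatment, with SRB staining of parallel wells for overt cytotoxicity.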

[19] = read-out: Interferon-gamma inducible Protein 10 (IP10), CXCL10 (gene 3627); assay: BSK_KF3CT_IP10: BioMAP Diversity Plus: KF3CT Assay for Interferon-gamma inducible Protein 10 (IP10) Biomarker Activity (AID 2283068); conditions: primary human keratinocytes with fibroblasts; actives raise or lower the signal
Summary of the method: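 Human keratinocyte plus foreskin fibroblast primary co-culture exposed to test chemical for 24 h; IP-10 measured by ELISA. Concentration-response fitted bidirectionally against DMSO control as baseline.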

[20] = BSK_KF3CT_SRB: Viability Assessment in the BioMAP Diversity Plus: KF3CT Assay (AID 2283069); conditions: primary human keratinocytes with fibroblasts;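 note: total protein by sulforhodamine B staining as a cytotoxicity measure; fitted for both signal gain and loss against DMSO baseline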
Summary of the method: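 Cytotoxicity was gauged by SRB staining (0.1% SRB, 10% TCA fixation, 560 nm) of parallel cultures at 24 h. The cells were primary human skin keratinocytes co-cultured with fibroblasts, and activity was fitted in both directions against DMSO.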

Measured: AC50

CC1=C2C[C@H]3[C@@H](CC=C4C[C@@H](O)CC[C@@]43C)[C@@H]2CC[C@]12O[C@@H]1C[C@H](C)CN[C@H]1[C@H]2C
inactive: all assays above

O=C(NC(=O)c1c(F)cccc1F)Nc1cc(Cl)c(OC(F)(F)C(F)F)c(Cl)c1
inactive: all assays above

O=NN(c1ccccc1)c1ccccc1
active: [2] 4.46 µM
inactive: all other assays above

C=CC(N)=O
inactive: all assays above

Cc1ccccc1O
inactive: all assays above

Oc1c(Cl)c(Cl)c(Cl)c(Cl)c1Cl
active: [1] 29.6 µM | [3] 34.9 µM | [4] 10.2 µM and 13.1 µM | [5] 20 µM | [6] 20 µM | [7] 2.34 µM and 2.57 µM | [10] 3.11 µM and 8.24 µM | [12] 7.08 µM and 12.4 µM | [13] 13.7 µM | [14] 4.29 µM | [15] 33.1 µM | [16] 10.2 µM and 4.61 µM | [17] 10.2 µM and 9.72 µM | [18] 10.2 µM and 16.6 µM | [19] 12.9 µM and 20 µM | [20] 6.37 µM
inactive: [1] | [2] | [3] | [5] | [8] | [9] | [13] | [15] | [20]

COS(=O)(=O)OC
inactive: all assays above

CCCN(CCC)N=O
inactive: all assays above

Cc1cc2c3c(c1)C(c1ccccc1)=N[C@@H](NC(=O)c1ccncc1)C(=O)N3CC2
active: [10] 11.5 µM | [15] 14 µM | [17] 5.53 µM
not listed: [11]
inactive: all other assays above

NS(=O)(=O)C(F)(F)C(F)(F)C(F)(F)C(F)(F)C(F)(F)C(F)(F)C(F)(F)C(F)(F)F
active: [1] 31.8 µM and 45.5 µM and 49.3 µM | [2] 26 µM and 34.6 µM and 37.3 µM | [4] 20 µM and 9.33 µM and 8.26 µM | [5] 46.6 µM and 42.5 µM | [6] 11.4 µM and 16.7 µM | [7] 12.6 µM and 10.8 µM and 9.02 µM | [9] 37.5 µM and 22.2 µM and 34 µM | [10] 12.2 µM and 18.3 µM and 19.5 µM | [12] 26.9 µM and 55 µM and 47.2 µM | [13] 34.4 µM and 53.2 µM and 54.7 µM | [14] 29.4 µM and 9.34 µM and 11 µM | [15] 30.7 µM and 15.3 µM and 17.5 µM | [16] 17.3 µM and 9.88 µM and 7.69 µM | [17] 27.7 µM and 15.4 µM and 21.1 µM | [18] 32 µM and 43.5 µM and 54 µM | [19] 13 µM and 32.4 µM and 37.3 µM | [20] 30.1 µM and 45.6 µM and 21.4 µM
inactive: [3] | [5] | [6] | [8]

From PubChem BioAssay (EPA / NIEHS)
